# Laboratory results published in PubChem BioAssay (Tox21).
# Values without a mark were called inactive. Inconclusive results are not listed. Where a call stands in place of a potency, no number is given. Active and inactive are the calls of the source. Calls follow the shape of the dose curve; as a rule, active = well fitted curve in the direction sought with a large enough effect in the repeat runs; inconclusive = weak or mixed curves; inactive = no such curve, though single readings can be large; an effect the other way counts as inactive or inconclusive.
# Legend:
# [1] = qHTS RealTime-Glo MT Cell Viability Assay in HEK293 cells - 16 hour (AID 1224872); also: nearly all actives have a fitted effect of over 50% in size; also: potency is read from the fitted curve at half-maximal effect
# How it was run: (§1)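 Assay medium contained NanoLuc luciferase plus cell-permeant prosubstrate, added with HEK293 cells at 600 cells/well. After 5 h at 37 C/5% CO2 compounds were added; plates stayed at 37 C for 40 h with serial luminescence reads.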
# [2] = qHTS RealTime-Glo MT Cell Viability Assay in HepG2 cells - 8 hour (AID 1224873); also: nearly all actives have a fitted effect of over 55% in size; also: potency is read from the fitted curve at half-maximal effect
# How it was run: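 HepG2 cells mixed with RealTime-Glo MT reagents (NanoLuc plus cell-permeant prosubstrate) were seeded at 600 cells/well, incubated 5 h at 37 C/5% CO2, then pinned with compounds in DMSO; nonlytic luminescence tracked viability during 40 h treatment.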
# [3] = qHTS RealTime-Glo MT Cell Viability Assay in HEK293 cells - 40 hour (AID 1224874); conditions: RealTime-Glo luminescence; max response: stronger effect = lower value; also: nearly all actives have a fitted effect of over 50% in size; also: potency is read from the fitted curve at half-maximal effect
# How it was run: (§2)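 Luminescence readout at each listed time point; HEK293, 600 cells/well, RealTime-Glo MT reagent added with cells; compounds pinned (23 nL in DMSO) after 5 h at 37 C; continuous culture at 37 C.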
# [4] = A CellTox Green Cytotoxicity Assay to monitor cytotoxicity in HEK293 cells - 24 hour (AID 1224875); also: nearly all actives have a fitted effect of over 45% in size; also: potency is read from the fitted curve at half-maximal effect
# How it was run: (§3)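 Read-out: fluorescence of a cell-impermeant cyanine dye staining DNA of dead cells, proportional to cytotoxicity. HEK293, 600 cells/well with reagent, compound (23 nL DMSO) added after 5 h; reads at 0, 8, 16, 24, 32, 40 h.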
# [5] = A CellTox Green Cytotoxicity Assay to monitor cytotoxicity in HepG2 cells - 16 hour (AID 1224876); also: nearly all actives have a fitted effect of over 45% in size; also: potency is read from the fitted curve at half-maximal effect
# How it was run: (§4)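 HepG2, 600 cells/well premixed w/ CellTox Green; 5 h settle, 37 C/5% CO2; pintool cpd add (DMSO); 37 C, 40 h; fluorescence read at 0, 8, 16, 24, 32, 40 h.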
# [6] = qHTS RealTime-Glo MT Cell Viability Assay in HepG2 cells - 32 hour (AID 1224877); also: nearly all actives have a fitted effect of over 55% in size; also: potency is read from the fitted curve at half-maximal effect
# How it was run: (§5)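 qHTS, HepG2, 600 cells/well, RealTime-Glo (NanoLuc + prosubstrate) added with cells; 5 h preincubation; DMSO compound addition; 37 C; luminescence at 0/8/16/24/32/40 h.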
# [7] = A CellTox Green Cytotoxicity Assay to monitor cytotoxicity in HepG2 cells - 24 hour (AID 1224878); also: nearly all actives have a fitted effect of over 45% in size; also: potency is read from the fitted curve at half-maximal effect
# How it was run: as §4
# [8] = A CellTox Green Cytotoxicity Assay to monitor cytotoxicity in HepG2 cells - 40 hour (AID 1224879); also: nearly all actives have a fitted effect of over 40% in size; also: potency is read from the fitted curve at half-maximal effect
# How it was run: as §4
# [9] = qHTS RealTime-Glo MT Cell Viability Assay in HEK293 cells - 0 hour (AID 1224880); also: top concentration of the series differs between compounds; nearly all actives have a fitted effect of over 45% in size
# How it was run: as §2
# [10] = A CellTox Green Cytotoxicity Assay to monitor cytotoxicity in HepG2 cells - 32 hour (AID 1224883); also: nearly all actives have a fitted effect of over 50% in size; also: potency is read from the fitted curve at half-maximal effect
# How it was run: as §4
# [11] = qHTS RealTime-Glo MT Cell Viability Assay in HepG2 cells - 16 hour (AID 1224885); also: nearly all actives have a fitted effect of over 50% in size; also: potency is read from the fitted curve at half-maximal effect
# How it was run: as §5
# [12] = qHTS RealTime-Glo MT Cell Viability Assay in HEK293 cells - 24 hour (AID 1224886); also: nearly all actives have a fitted effect of over 50% in size; also: potency is read from the fitted curve at half-maximal effect
# How it was run: as §1
# [13] = qHTS RealTime-Glo MT Cell Viability Assay in HEK293 cells - 8 hour (AID 1224887); also: nearly all actives have a fitted effect of over 50% in size; also: potency is read from the fitted curve at half-maximal effect
# How it was run: as §2
# [14] = A CellTox Green Cytotoxicity Assay to monitor cytotoxicity in HEK293 cells - 16 hour (AID 1224888); also: nearly all actives have a fitted effect of over 35% in size; also: potency is read from the fitted curve at half-maximal effect
# How it was run: as §3
# [15] = qHTS RealTime-Glo MT Cell Viability Assay in HepG2 cells - 0 hour (AID 1224889); also: nearly all actives have a fitted effect of over 50% in size
# How it was run: as §5
# [16] = A CellTox Green Cytotoxicity Assay to monitor cytotoxicity in HepG2 cells - 8 hour (AID 1224890); also: nearly all actives have a fitted effect of over 45% in size; also: potency is read from the fitted curve at half-maximal effect
# How it was run: as §4
# [17] = qHTS assay to identify small molecule antagonists of the estrogen receptor alpha (ER-alpha) signaling pathway using the BG1 cell line in the presence of 0.1 nM 17-beta-estradiol - cell viability counter screen (AID 1259241); also: nearly all actives have a fitted effect of over 40% in size; also: potency is read from the fitted curve at half-maximal effect
# How it was run: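 VM7Luc4E2, 4,000 cells/well, phenol red-free medium + 10% charcoal-stripped FBS; 24 hr plating; cpd + 0.1 nM E2 final, 22 hr 37C/5% CO2; CellTiter-Fluor 30 min, fluorescence.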
# [18] = A CellTox Green Cytotoxicity Assay to monitor cytotoxicity in HEK293 cells - 32 hour (AID 1224881); also: nearly all actives have a fitted effect of over 40% in size; also: potency is read from the fitted curve at half-maximal effect
# How it was run: as §3
# [19] = A CellTox Green Cytotoxicity Assay to monitor cytotoxicity in HepG2 cells - 0 hour (AID 1224882); also: nearly all actives have a fitted effect of over 35% in size
# How it was run: as §4
# [20] = A CellTox Green Cytotoxicity Assay to monitor cytotoxicity in HEK293 cells - 8 hour (AID 1224884); also: nearly all actives have a fitted effect of over 35% in size; also: potency is read from the fitted curve at half-maximal effect
# How it was run: as §3
structure (smiles),measurement,setting,value
O=C(Nc1ccc(F)cc1F)c1cccnc1Oc1cccc(C(F)(F)F)c1,Potency,[1],inactive
same,Potency,[2],inactive
same,max response,[3],0.876%
same,Potency,[4],inactive
same,Potency,[5],inactive
same,Potency,[6],inactive
same,Potency,[7],inactive
same,Potency,[8],inactive
same,Potency,[9],inactive
same,Potency,[10],inactive
same,Potency,[11],inactive
same,Potency,[12],inactive
same,Potency,[13],inactive
same,Potency,[14],inactive
same,Potency,[15],inactive
same,Potency,[16],inactive
same,Potency,[17],inactive
CC(=O)[O-].CC(=O)[O-].O.O.[Zn+2],Potency,[1],inactive
same,Potency,[2],inactive
same,max response,[3],-2.4%
same,Potency,[4],inactive
same,Potency,[5],inactive
same,Potency,[7],inactive
same,Potency,[8],inactive
same,Potency,[9],inactive
same,Potency,[18],inactive
same,Potency,[19],inactive
same,Potency,[10],inactive
same,Potency,[20],inactive
same,Potency,[11],inactive
same,Potency,[12],inactive
same,Potency,[13],inactive
same,Potency,[14],inactive
same,Potency,[15],inactive
same,Potency,[16],inactive
same,Potency,[17],inactive
COc1nc(C)nc(NC(=O)NS(=O)(=O)c2ccccc2Cl)n1,Potency,[1],inactive
same,Potency,[2],inactive
same,max response,[3],1.45%
same,Potency,[4],inactive
same,Potency,[5],inactive
same,Potency,[6],inactive
same,Potency,[7],inactive
same,Potency,[8],inactive
same,Potency,[9],inactive
same,Potency,[18],inactive
same,Potency,[10],inactive
same,Potency,[11],inactive
same,Potency,[12],inactive
same,Potency,[13],inactive
same,Potency,[14],inactive
same,Potency,[15],inactive
same,Potency,[16],inactive
same,Potency,[17],inactive
ClC1(Cl)C2(Cl)C3(Cl)C4(Cl)C(Cl)(Cl)C5(Cl)C3(Cl)C1(Cl)C5(Cl)C24Cl (stereo unspecified),Potency,[1],inactive
same,Potency,[2],inactive
same,max response,[3],-13.1%
same,Potency,[4],inactive
same,Potency,[5],inactive
same,Potency,[6],inactive
same,Potency,[7],inactive
same,Potency,[8],inactive
same,Potency,[9],inactive
same,Potency,[18],inactive
same,Potency,[10],inactive
same,Potency,[20],inactive
same,Potency,[11],inactive
same,Potency,[12],inactive
same,Potency,[13],inactive
same,Potency,[14],inactive
same,Potency,[15],inactive
same,Potency,[16],inactive
same,Potency,[17],inactive
CCCCC(CC)COC(=O)c1ccccc1C(=O)OCC(CC)CCCC (stereo unspecified),Potency,[1],inactive
same,Potency,[2],inactive
same,max response,[3],1.87%
same,Potency,[4],inactive
same,Potency,[5],inactive
same,Potency,[6],inactive
same,Potency,[7],inactive
same,Potency,[8],inactive
same,Potency,[9],inactive
same,Potency,[18],inactive
same,Potency,[10],inactive
same,Potency,[11],inactive
same,Potency,[12],inactive
same,Potency,[13],inactive
same,Potency,[15],inactive
same,Potency,[16],inactive
same,Potency,[17],inactive
CSC(=O)c1c(C(F)F)nc(C(F)(F)F)c(C(=O)SC)c1CC(C)C,Potency,[1],inactive
same,Potency,[2],inactive
same,max response,[3],-19%
same,Potency,[4],inactive
same,Potency,[5],inactive
same,Potency,[6],inactive
same,Potency,[7],inactive
same,Potency,[8],inactive
same,Potency,[9],inactive
same,Potency,[18],inactive
same,Potency,[10],inactive
same,Potency,[20],inactive
same,Potency,[11],inactive
same,Potency,[13],inactive
same,Potency,[14],inactive
same,Potency,[15],inactive
same,Potency,[16],inactive
same,Potency,[17],inactive
CCN(CC)C(=O)N[C@@H]1C=C2c3cccc4[nH]cc(c34)C[C@@H]2N(C)C1,Potency,[1],inactive
same,Potency,[2],inactive
same,max response,[3],-0.723%
same,Potency,[4],inactive
same,Potency,[5],inactive
same,Potency,[7],inactive
same,Potency,[8],inactive
same,Potency,[9],inactive
same,Potency,[18],inactive
same,Potency,[19],inactive
same,Potency,[10],inactive
same,Potency,[20],inactive
same,Potency,[11],inactive
same,Potency,[12],inactive
same,Potency,[13],inactive
same,Potency,[14],inactive
same,Potency,[15],inactive
same,Potency,[16],inactive
same,Potency,[17],inactive
COc1ccc2[nH]cc(CCN(C(C)C)C(C)C)c2c1,Potency,[1],inactive
same,Potency,[2],inactive
same,max response,[3],-12%
same,Potency,[4],inactive
same,Potency,[5],inactive
same,Potency,[6],inactive
same,Potency,[7],inactive
same,Potency,[9],inactive
same,Potency,[18],inactive
same,Potency,[19],inactive
same,Potency,[20],inactive
same,Potency,[11],inactive
same,Potency,[12],inactive
same,Potency,[13],inactive
same,Potency,[15],inactive
same,Potency,[16],inactive
CCCCCON=O,Potency,[1],inactive
same,Potency,[2],inactive
same,max response,[3],1.89%
same,Potency,[4],inactive
same,Potency,[5],inactive
same,Potency,[6],inactive
same,Potency,[7],inactive
same,Potency,[8],inactive
same,Potency,[9],inactive
same,Potency,[18],inactive
same,Potency,[10],inactive
same,Potency,[20],inactive
same,Potency,[11],inactive
same,Potency,[12],inactive
same,Potency,[13],inactive
same,Potency,[14],inactive
same,Potency,[15],inactive
same,Potency,[16],inactive
same,Potency,[17],inactive
CCCCc1ccccc1,Potency,[1],inactive
same,Potency,[2],inactive
same,max response,[3],-16%
same,Potency,[4],inactive
same,Potency,[5],inactive
same,Potency,[6],inactive
same,Potency,[8],inactive
same,Potency,[9],inactive
same,Potency,[18],inactive
same,Potency,[19],inactive
same,Potency,[20],inactive
same,Potency,[11],inactive
same,Potency,[12],inactive
same,Potency,[13],inactive
same,Potency,[15],inactive
same,Potency,[16],inactive
same,Potency,[17],inactive
CC(=O)[O][Pb]([c]1ccccc1)([c]1ccccc1)[c]1ccccc1,Potency,[1],490 nM (active)
same,Potency,[2],3470 nM (active)
same,Potency,[3],389 nM (active)
same,Potency,[4],3890 nM (active)
same,Potency,[5],1950 nM (active)
same,Potency,[6],977 nM (active)
same,Potency,[7],1380 nM (active)
same,Potency,[8],977 nM (active)
same,Potency,[18],3090 nM (active)
same,Potency,[19],inactive
same,Potency,[10],871 nM (active)
same,Potency,[20],11000 nM (active)
same,Potency,[11],1550 nM (active)
same,Potency,[12],436 nM (active)
same,Potency,[13],3470 nM (active)
same,Potency,[14],4900 nM (active)
same,Potency,[16],3890 nM (active)
same,Potency,[17],21700 nM (active)
COc1c2c(cc3c1OCO3)CCN(C)C2,Potency,[1],inactive
same,Potency,[2],inactive
same,max response,[3],-9.04%
same,Potency,[4],inactive
same,Potency,[5],inactive
same,Potency,[6],inactive
same,Potency,[7],inactive
same,Potency,[8],inactive
same,Potency,[9],inactive
same,Potency,[18],inactive
same,Potency,[10],inactive
same,Potency,[11],inactive
same,Potency,[12],inactive
same,Potency,[13],inactive
same,Potency,[14],inactive
same,Potency,[15],inactive
same,Potency,[16],inactive
CCCCN(CCCC)C(=S)S,Potency,[1],inactive
same,Potency,[2],inactive
same,max response,[3],-4.16%
same,Potency,[4],inactive
same,Potency,[5],inactive
same,Potency,[6],inactive
same,Potency,[9],inactive
same,Potency,[18],inactive
same,Potency,[19],inactive
same,Potency,[20],inactive
same,Potency,[11],inactive
same,Potency,[12],inactive
same,Potency,[13],inactive
same,Potency,[14],inactive
same,Potency,[15],inactive
same,Potency,[16],inactive
same,Potency,[17],inactive
